Assay results: the supplement of paper PMC10646978
± gives the standard deviation.

Assays:
Details in all cases: modulator concentration 10 µM
[1] = tested on: RAW-Dual (murine macrophage reporter line); experiment: NF-kB reporter (SEAP) activity fold change vs agonist alone; higher = enhanced NF-kB activity
Outline: (§1)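 RAW-Dual murine macrophage reporter cells were seeded at 50 000 per well in 384-well plates and pre-incubated 1 hour at 37 °C with compound pin-transferred to 10 μM final. After 1 hour, a PRR agonist was added and cells incubated overnight. Supernatant NF-κB (SEAP, QUANTI-Blue, 620 nm absorbance) and IRF (Lucia luciferase, QUANTI-Luc, luminescence) signals were divided by the mean agonist-only control on the same plate to give fold change. Two replicate plates were averaged, with errors by propagation.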

[2] = tested on: RAW-Dual (murine macrophage reporter line); experiment: IRF reporter (Lucia luciferase) activity fold change vs agonist alone; higher = enhanced IRF activity
Outline: as §1

[3] = tested on: RAW-Dual (murine macrophage reporter line); experiment: viability score (confluency relative to resting cells, overnight) (fraction); higher = more viable, active = viable (0.7 or more)
Outline: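 Confluency was the readout: RAW-Dual macrophages were imaged with IncuCyte after an overnight exposure to compound at 10 μM final. IncuCyte software produced two masks over all imaged wells. The viability score expresses confluency against resting cells, and both masks had to exceed 70% of resting cells for a compound to meet the cutoff.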

[4] = agonist: CpG ODN 1826 0.5 ug/mL

SMILES	NF-kB reporter [1, 4]	NF-kB reporter ([1]; agonist: LPS 0.1 ug/mL)	NF-kB reporter ([1]; agonist: MPLA […])	IRF reporter ([2]; agonist: 3'3'-cGAMP 10 ug/mL)	IRF reporter ([2]; agonist: LPS 0.1 ug/mL)	IRF reporter ([2]; agonist: MPLA […])	viability score [3]
Cc1cc(CCNC(=O)c2cc3ccccc3s2)nn1C	1.2 ± 0.12	1.07 ± 0.082	0.991 ± 0.064	0.82 ± 0.032	1.03 ± 0.06	0.993 ± 0.16	0.997 (active)
O=C(Nc1ccc([N+](=O)[O-])cc1Br)C1CC12CCC2 (configuration not stated)	0.957 ± 0.074	0.83 ± 0.068	1.05 ± 0.13	1.03 ± 0.049	1.39 ± 0.27	1.55 ± 0.38	1.02 (active)
CCN(CC)CC#CC(OC)(c1ccccc1)c1ccccc1.Cl	0.356 ± 0.088	0.414 ± 0.063	0.47 ± 0.082	0.549 ± 0.019	1.16 ± 0.16	1.29 ± 0.23	0.148 (inactive)
Clc1ccc2c(c1)C(N1CCNCC1)=Nc1ccccc1O2	0.996 ± 0.26	1.02 ± 0.066	0.969 ± 0.07	0.893 ± 0.03	1.2 ± 0.25	1.28 ± 0.13	0.637 (inactive)
C=CCNC1=C2C[C@@H](C)C[C@H](OC)[C@H](O)[C@@H](C)/C=C(\C)[C@H](OC(N)=O)[C@@H](OC)/C=C\C=C(/C)C(=O)NC(=CC1=O)C2=O	0.174 ± 0.0095	0.215 ± 0.021	0.413 ± 0.042	1.63 ± 0.15	3.81 ± 0.34	3.4 ± 0.71	0.493 (inactive)
NC(Cc1ccccc1)C(=O)O (configuration not stated)	1.29 ± 0.31	0.956 ± 0.07	0.943 ± 0.071	0.911 ± 0.032	1.12 ± 0.22	1.1 ± 0.1	1 (active)
Oc1cccc(C=Nc2ccc(N=Cc3cccc(O)c3O)cc2)c1O	0.606 ± 0.053	0.727 ± 0.069	0.783 ± 0.079	0.712 ± 0.052	0.93 ± 0.2	0.922 ± 0.2	0.984 (active)
O=C1CNC(=O)N1CC(O)Cn1c2ccc(Br)cc2c2cc(Br)ccc21 (configuration not stated)	0.998 ± 0.091	0.791 ± 0.068	0.908 ± 0.025	0.989 ± 0.22	0.928 ± 0.044	0.698 ± 0.079	0.926 (active)
CC(=O)N(C=Cc1cc[n+](CCCS(=O)(=O)[O-])c2ccccc12)c1ccccc1	0.982 ± 0.1	1.05 ± 0.063	0.908 ± 0.094	1.01 ± 0.052	1.57 ± 0.16	1.25 ± 0.25	1.01 (active)
COc1ccc2cc1Oc1ccc(cc1)C[C@H]1c3c(cc4c(c3Oc3cc5c(cc3OC)CCN(C)[C@@H]5C2)OCO4)CCN1C	0.195 ± 0.011	1.09 ± 0.091	0.928 ± 0.059	0.786 ± 0.045	0.931 ± 0.099	0.889 ± 0.12	0.991 (active)
CC(C)C1=NN2C(=N)C(=Cc3ccc(-c4ccccc4[N+](=O)[O-])o3)C(=O)N=C2S1	0.927 ± 0.078	0.953 ± 0.065	0.944 ± 0.066	0.89 ± 0.043	1.48 ± 0.22	1.06 ± 0.22	1.01 (active)
CCCS(=O)c1ccc2nc(NC(=O)OC)[nH]c2c1 (configuration not stated)	1.04 ± 0.15	0.998 ± 0.1	1.05 ± 0.037	0.971 ± 0.058	0.927 ± 0.037	0.917 ± 0.11	0.998 (active)
NC(=O)NO	1.31 ± 0.18	1.21 ± 0.29	0.96 ± 0.057	0.905 ± 0.028	1.44 ± 0.26	1.09 ± 0.084	1 (active)
CCOc1cc2ncc(C#N)c(Nc3ccc(OCc4ccccn4)c(Cl)c3)c2cc1NC(=O)/C=C/CN(C)C	0.161 ± 0.007	0.781 ± 0.075	0.907 ± 0.092	0.694 ± 0.032	1.46 ± 0.26	1.56 ± 0.57	0.977 (active)
Nc1ncnc2c1ncn2C1CC(O)C(CO)O1 (configuration not stated)	0.992 ± 0.08	0.875 ± 0.065	1.12 ± 0.11	1.12 ± 0.039	1.29 ± 0.18	1.35 ± 0.26	1.05 (active)
CCCOCCOC(=O)C1=C(C)NC2=C(C(=O)CCC2)C1c1ccc(F)c(F)c1 (configuration not stated)	0.971 ± 0.081	1.07 ± 0.1	0.851 ± 0.07	1.09 ± 0.042	1.41 ± 0.1	1.2 ± 0.12	1.01 (active)
Cc1ccc(C23CC4CC(CC(CN)(C4)C2)C3)cc1C.Cl	0.652 ± 0.44	0.309 ± 0.056	1.08 ± 0.35	0.11 ± 0.0065	0.32 ± 0.1	0.256 ± 0.11	0.51 (inactive)
Cc1cc(=O)[nH]c(-n2nc(C)c(CCC(=O)N3CCN(C)CC3)c2C)n1	1.16 ± 0.092	1.13 ± 0.089	0.977 ± 0.028	1.01 ± 0.084	1.05 ± 0.12	0.931 ± 0.095	0.994 (active)
C=CC(=O)N1CCC(Oc2cc3c(Nc4ccc(Cl)c(Cl)c4F)ncnc3cc2OC)CC1	0.879 ± 0.037	0.909 ± 0.095	1.05 ± 0.061	1.08 ± 0.064	1.36 ± 0.3	1.49 ± 0.48	0.97 (active)
O=C(NC1CCCCC1)N(Cc1cnc2ccccn12)c1ccccc1	1.01 ± 0.1	1.14 ± 0.088	1.15 ± 0.059	0.997 ± 0.044	1.06 ± 0.053	1.05 ± 0.16	0.995 (active)
CC1(C)CC(=O)C2=C(C1)OC(N)=C(C#N)C21CCCCC1	1.01 ± 0.18	0.866 ± 0.07	0.895 ± 0.14	0.867 ± 0.024	1.13 ± 0.15	1.18 ± 0.14	1 (active)
OCCN1CCN(C(c2cccs2)c2ccc3cccnc3c2O)CC1 (configuration not stated)	1.95 ± 0.14	0.699 ± 0.036	0.66 ± 0.048	0.759 ± 0.049	0.332 ± 0.027	0.26 ± 0.021	0.155 (inactive)
CC(=O)Oc1cc2c(s1)CCN(C(C(=O)C1CC1)c1ccccc1F)C2.Cl (configuration not stated)	0.767 ± 0.1	0.727 ± 0.11	0.77 ± 0.043	0.779 ± 0.073	1.01 ± 0.088	0.998 ± 0.12	0.983 (active)
CC(=O)Oc1ccc2occ(C(=O)c3cccs3)c2c1	0.844 ± 0.099	0.964 ± 0.13	1.19 ± 0.14	0.836 ± 0.039	1.17 ± 0.074	1.26 ± 0.18	1.02 (active)
N#Cc1nc(-c2ccc(COc3ccc(Cl)cc3)o2)oc1N1CCCCC1	0.826 ± 0.063	1.29 ± 0.14	1.13 ± 0.075	1.21 ± 0.047	1.57 ± 0.1	1.12 ± 0.15	0.998 (active)
Cc1ccc(OCCCOc2cccc3cccnc23)c(C)c1	0.854 ± 0.11	1.1 ± 0.073	1.62 ± 0.11	0.932 ± 0.07	1.26 ± 0.14	2.82 ± 0.39	0.895 (active)
